# According to PubChem BioAssay:
# The list shows a part of the results. The source made the active and inactive calls. Unless noted, no stated cut-off is given here; in the data, active means activity above about 50%; inactive means the rest.
# Experiments:
# [1] = target: Tumor necrosis factor receptor superfamily member 10B (Homo sapiens) (UniProt O14763); experiment: caspase-8 TRAIL sensitization, hit retest, confirmation, cell-based, NB7+caspase-8, with/without TRAIL, luminescence panel (AID 651596); details: NB7 neuroblastoma + caspase-8, TRAIL sensitization, luminescence viability, with TRAIL, mean of runs, at 10 µM, stronger effect = higher value
# [2] = as above; details: NB7 neuroblastoma + caspase-8, without TRAIL, luminescence viability, without TRAIL, mean of runs, at 10 µM
# [3] = HIF-2a reporter inhibitor retest, confirmation, luminescence, 786-0 RCC cells (AID 651580;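 active means mean inhibition across four replicates of at least 40 percent at the single tested concentration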); details: HIF-2a luciferase reporter luminescence, overnight, at 18.8 µM, stronger effect = higher value
# [4] = HIF-1a luciferase reporter signal reduction – MiaPaCa-2 cells, single concentration, counter-screen for HIF-2a inhibitor project, confirmation (AID 651589;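 active means mean inhibition of the reporter signal across four replicates at the single tested dose of 50% or more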); details: MiaPaCa-2 HIF-1a luciferase reporter, desferoxamine, overnight; at 18.8 µM; stronger effect = higher value
# Tumor necrosis factor receptor superfamily member 10B (Homo sapiens), sequence (O14763 whole entry, looked up): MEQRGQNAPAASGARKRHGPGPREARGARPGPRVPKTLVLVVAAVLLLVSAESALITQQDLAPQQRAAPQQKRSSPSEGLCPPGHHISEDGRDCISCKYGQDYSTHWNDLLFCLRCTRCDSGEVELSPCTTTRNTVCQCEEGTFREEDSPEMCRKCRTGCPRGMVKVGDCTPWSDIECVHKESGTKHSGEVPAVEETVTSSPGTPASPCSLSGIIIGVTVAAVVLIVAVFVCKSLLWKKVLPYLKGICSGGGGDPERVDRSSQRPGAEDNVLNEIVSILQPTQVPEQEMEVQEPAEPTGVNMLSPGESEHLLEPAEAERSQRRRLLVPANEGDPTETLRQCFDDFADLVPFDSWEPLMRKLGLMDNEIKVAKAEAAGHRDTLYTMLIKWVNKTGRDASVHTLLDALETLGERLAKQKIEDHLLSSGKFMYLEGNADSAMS
Compound,activity [1],activity [2],inhibition [3],inhibition [4]
O=C(NC1CCCCC1)C(c1cccnc1)N(C(=O)CCl)c1ccc(F)cc1 (stereo not given),99.2%,98.8%,–,–
CS(=O)(=O)N(Cc1ccc(Cl)cc1)c1ccc(C(=O)NCCSCc2ccco2)cc1,–,–,-0.82% (inactive),45.5% (inactive)
COc1ccc(C(=O)O/N=C(\N)c2ccccc2Cl)cc1OC,95.7%,92.8%,–,–
O=C(CN1C(=O)c2ccccc2S1(=O)=O)c1ccc(Cl)cc1Cl,64.3%,–,–,–
CCCSC(=S)NC1CCS(=O)(=O)C1 (stereo not given),–,–,14.6% (inactive),68.5% (active)
COc1cccc2c(C)c(C(=O)O)[nH]c12,–,–,35.5% (inactive),37.3% (inactive)
CC[C@@H]1Cc2cc(O)ccc2C2=C1c1ccc(O)cc1C[C@H]2CC,–,–,54.5% (active),104% (active)
O=C(N/N=C/c1cc(Br)cs1)c1ccc2c(c1)OCCO2,78.8%,77.9%,–,–
O=C1CC(c2ccc3c(c2)OCCO3)Oc2ccc([N+](=O)[O-])cc21 (stereo not given),56.3%,55.9%,–,–
CC(/C=N/NC(=O)c1cccs1)=C\c1ccccc1,61.9%,–,–,–
O=C(OCn1ncc(Cl)c(Cl)c1=O)c1ccc(C(F)(F)F)cc1,95.2%,94%,–,–
CCN1CCN(CCNC(=O)c2ccc3c(c2)NC(=O)/C(=C\c2cccc(Cl)c2)S3)CC1,–,–,-18.3% (inactive),108% (active)
COc1ccc(/C=N\n2nnc3ccccc32)cc1,53.3%,42.7%,–,–
c1c2c(cc3sc(N4CCOCC4)nc13)OCCO2,66.8%,75%,–,–
O=C(CCl)N(Cc1cccc([N+](=O)[O-])c1)c1cccc(Cl)c1,99.1%,99.6%,62.8% (active),107% (active)
